Assay results as given in PubChem BioAssay (NCI).
Values joined by “and” are separate entries in the source; they are usually repeats but may differ in a detail not shown here. Equal entries are not always repeated. Compounds without any hit were thinned out: in the full panel of roughly 79,000, 15% have a hit. Active and inactive are the calls of the source. Cut-off read from the data, not from the text of the source: active = growth inhibition above about 70%; inactive = the rest. Where a SMILES comes first, the peptide text is derived from it. The star is where a group is joined. Cbz = O=C(OCc1ccccc1)*

Assays:
[1] = NCI Yeast Anticancer Drug Screen. Data for the rad50 strain (AID 155);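 note: 0% = growth of vehicle-only cultures of the same strain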; conditions: S. cerevisiae rad50 strain growth inhibition, stronger effect = higher value; at 50.0 µM unless noted
Summary of the method: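 Vehicle-treated cultures provide the reference for the growth inhibition reported for compound-exposed, repair-deficient yeast.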

[2] = NCI Yeast Anticancer Drug Screen. Data for the mec2-1 strain (AID 157); conditions: S. cerevisiae mec2-1 strain, stronger effect = higher value; at 50.0 µM unless noted
Summary of the method: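 Compounds were applied to mec2-1 yeast cells. Their growth was then compared with that of vehicle-treated cultures to give growth inhibition.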

[3] = NCI Yeast Anticancer Drug Screen. Data for the sgs1 mgt1 strain (AID 161);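 note: 0% = growth of cultures given vehicle only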; conditions: S. cerevisiae sgs1 mgt1 strain, stronger effect = higher value; at 50.0 µM unless noted
Summary of the method: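 Percent growth inhibition was derived by comparing compound-exposed mutant yeast with vehicle-exposed cultures. The strain carries alterations in DNA damage repair.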

[4] = NCI Yeast Anticancer Drug Screen. Data for the cln2 rad14 strain (AID 165);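 note: 0% = growth equal to vehicle treated cultures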; conditions: S. cerevisiae cln2 rad14 strain, stronger effect = higher value; at 50.0 µM unless noted
Summary of the method: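 Strain: cln2 rad14 yeast, altered in cell cycle control and DNA damage repair. Read-out: growth inhibition vs vehicle.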

[5] = NCI Yeast Anticancer Drug Screen. Data for the bub3 strain (AID 167); conditions: S. cerevisiae bub3 mutant strain, stronger effect = higher value; at 50.0 µM unless noted
Summary of the method: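 Mutant yeast screening strain plus compound; vehicle-treated cultures serve as the 0% inhibition reference.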

[6] = NCI Yeast Anticancer Drug Screen. Data for the mlh1 rad18 strain (AID 175); conditions: S. cerevisiae mlh1 rad18 strain growth inhibition, stronger effect = higher value; at 50.0 µM unless noted
Summary of the method: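 A repair-deficient yeast strain is exposed to test compound, and growth is scored relative to vehicle-treated controls.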

Measured: growth inhibition

COCN(CCc1ccccc1)CCN(C)C
inactive: [1] 1.4% | [2] 5.1% | [3] 35% | [4] 7.2% | [5] 2.05% | [6] 16.5%

Cc1ccc(OCCC(=O)N(C)C)cc1
inactive: [1] 5.05% | [2] 2.9% | [3] -8.25% | [4] -10% | [5] 4.2% | [6] 10.9%

Cc1ccc2nc(-c3ccc(NC(=O)c4ccc(N)cc4)c(S(=O)(=O)O)c3)sc2c1
inactive: [1] 1.9% | [2] 4.7% | [3] -25.9% | [4] -22% | [5] -16.4% | [6] -8.85%

Cn1c([N+](=O)[O-])cnc1CSc1nc(-c2ccccc2)no1
inactive: [1] 17.9% | [2] 1.8% | [3] 33.8% | [4] -1.1% | [5] 5.25% | [6] 33.1%

Cc1c(N(C)CN(C)c2c(C)n(C)n(-c3ccccc3)c2=O)c(=O)n(-c2ccccc2)n1C
inactive: [1] -13.2% | [2] -27.4% | [3] -15.7% | [4] 3.25% | [5] -12.9% | [6] -18%

CCN(CC)CCCNc1ncnc2c1C(c1ccccc1)c1ccccc1-2 (centres undefined)
inactive: [1] 8.5% | [2] -14.7% | [3] 1.7% | [4] 6% | [5] -4.85% | [6] -6.9%

C(/C=C/c1ccccc1)=Nc1ccc(SSc2ccc(N=C/C=C/c3ccccc3)cc2)cc1
inactive: [1] 38.2% | [2] 6.25% | [3] 4.65% | [4] -13% | [5] -3.05% | [6] 27.9%

CNc1ccccc1C(=O)NCCCN
inactive: [1] -10.3% | [2] -25.6% | [3] 5% | [4] 2.75% | [5] 18.8% | [6] 0.45%

CON(C)C(=O)CNC(=O)OCC1c2ccccc2-c2ccccc21
inactive: [1] 8% | [2] -6.05% | [3] 5.35% | [4] 2.15% | [5] -5% | [6] -29.3%

CC(C)(C)C(=O)Oc1ccc([N+](=O)[O-])cc1
inactive: [1] 2.15% | [2] -0.35% | [3] -7.55% | [4] -30.4% | [5] -33.1% | [6] 10.2%

NC(=S)Nc1ccc(Br)cc1
inactive: [1] -0.85% | [2] 23.6% | [3] 25.5% | [4] 34.8% | [5] -4.05% | [6] 7.6%

CN(CC#CC#CCN(C)c1ccccc1)c1ccccc1
inactive: [1] -14.2% | [2] -28.1% | [3] -13.6% | [4] -27% | [5] -35.2% | [6] -20.1%

Cc1ccc(C)c(NS(=O)(=O)c2ccc(Cl)cc2)c1
active: [1] 98.9% | [2] 99.2% | [3] 99.1% | [4] 99.3% | [5] 98.8% | [6] 99.2%

Cc1sc2nc3n(c(=O)c2c1C)N=CN(c1ccc(Cl)cc1)C3
inactive: [1] 5.5% | [2] 5.1% | [3] 7.8% | [4] -3.15% | [5] 0.05% | [6] -45.2%

O=c1n(CC2CO2)c(=O)n(CC2CO2)c(=O)n1CC1CO1 (centres undefined)
inactive: [1] -8.4% and -1.15% | [2] 11.6% and 8.65% | [3] 19.7% and -18.9% | [4] -25.3% and -6.25% | [5] 26.1% and -34% | [6] 28.1% and 2.45%

COC1C(OC(=O)c2ccc(C)[nH]2)C(O)C(Oc2ccc3c(O)c(NC(=O)c4c[nH]c(C(=O)Nc5c(O)c6ccc(OC7OC(C)(C)C(OC)C(OC(=O)c8ccc(C)[nH]8)C7O)c(C)c6oc5=O)c4C)c(=O)oc3c2C)OC1(C)C (centres undefined)
inactive: [1] 17% | [2] 8.45% | [3] 15.2% | [4] 24.7% | [5] 11.4% | [6] 26.6%

CC(=O)Oc1ccc2c(c1)CCC2
inactive: [1] 9.85% | [2] 12.8% | [3] 1.4% | [4] 8.25% | [5] 15.1% | [6] 0.1%

NC(=O)C(Cc1ccccc1)NC(=O)C(Cc1ccccc1)NC(=O)C(Cc1ccccc1)NC(=O)OCc1ccccc1 (stereo not drawn) (Cbz-Phe-Phe-Phe-NH2; configuration not given here)
inactive: [1] 25.6% | [2] 7.8% | [3] 17.6% | [4] -12% | [5] -5.2% | [6] 21.9%

Oc1cc(O)c2cc(O)c(-c3ccc(O)c(O)c3)[o+]c2c1
inactive: [1] 11.4% | [2] 2.2% | [3] 23.4% | [4] 4.1% | [5] 31.1% | [6] 28.1%
